The source made the active and inactive calls. Unless noted, no rule for the calls is given here.
Tests used:
[1] = A549 cell viability effects, profiling panel, calcein-AM fluorescence, 48 h, basal (AID 1162); conditions: higher = more signal; also: test concentration not given here
[2] = adipocyte viability effects, profiling panel, cell-based, 3T3-L1 adipocytes, calcein-AM fluorescence, 48 h, basal (AID 1163); conditions: 3T3-L1 adipocytes viability, higher = more signal; also: test concentration not given here
[3] = HepG2 cell viability effects, profiling panel, calcein-AM fluorescence, 48 h, basal (AID 1164); conditions: higher = more signal; also: test concentration not given here
[4] = MM1S cell viability effects, profiling panel, calcein-AM fluorescence, 48 h, basal (AID 1165); conditions: higher = more signal;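 also: viability of MM1S multiple myeloma cells under basal unstimulated conditions; test concentration not given here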
[5] = basal RPMI8226 viability, no added stimulus, profiling panel, cell-based, calcein-AM fluorescence, 48 h, PK04 Diversity Set (AID 1166); conditions: RPMI8226 myeloma viability, higher = more signal;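 also: cells grown under basal conditions without added stimulus; test concentration not given here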
[6] = basal HepG2 mitochondrial membrane potential changes, profiling panel, cell-based, JC-1 fluorescence, 24 h, 100 nL compound (AID 1167); conditions: higher = more signal; also: test concentration not given here
[7] = basal 3T3-L1 adipocyte mitochondrial potential changes, profiling panel, cell-based, JC-1 fluorescence, 3T3-L1 adipocytes, 24 h, 100 nL compound (AID 1168); conditions: JC-1 mitochondrial fluorescence, higher = more signal, called active from +8 up or from −8 down; also: test concentration not given here
[8] = basal RPMI8226 mitochondrial membrane potential changes, profiling panel, cell-based, JC-1 fluorescence, 24 h, 100 nL compound (AID 1169); conditions: RPMI8226 myeloma, JC-1 mitochondrial potential fluorescence, higher = more signal; also: test concentration not given here
[9] = basal MM1S mitochondrial membrane potential changes, profiling panel, cell-based, JC-1 fluorescence, 24 h, 100 nL compound (AID 1170); conditions: higher = more signal; also: test concentration not given here
[10] = A549 lung cancer cell viability effects, profiling panel, resazurin fluorescence, 24 h, PK04 Diversity Set (AID 1171); conditions: higher = more signal, called active from +8 up or from −8 down; also: test concentration not given here
[11] = HepG2 liver cancer cell viability effects, profiling panel, resazurin fluorescence, 24 h, PK04 Diversity Set (AID 1172); conditions: higher = more signal; also: test concentration not given here
[12] = basal S. cerevisiae growth modulation, no modifier, primary screen, OD600, strain BY4716, 24 h, basal condition (AID 1173); conditions: OD600, 24 h, higher = more signal, called active from +8 up or from −8 down
[13] = MM1S myeloma cell viability, profiling panel, resazurin fluorescence, basal, 24 h, PK04 Diversity Set (AID 1174); conditions: higher = more signal, called active from +8 up or from −8 down;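 also: MM1S multiple myeloma cell line; test concentration not given here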
[14] = target: Dihydroorotate dehydrogenase (quinone), mitochondrial (Plasmodium falciparum (isolate 3D7)) (UniProt Q08210); assay: PfDHODH enzyme inhibitors, primary screen, biochemical, C-terminal His tag, absorbance 600 nm (AID 1175); conditions: DCIP absorbance 600 nm, higher = more signal, called active from +8 up or from −8 down;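 also: recombinant parasite enzyme with a five histidine tag at its C terminus; test concentration not given here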
[15] = P. aeruginosa biofilm formation inhibitors, primary screen, strain PAO1, LB-PBS medium, absorbance 600 nm (AID 1176); also: test concentration not given here; conditions: P. aeruginosa PAO1 growth/biofilm, A600, 12 h; higher = more signal
[16] = S. cerevisiae RM11-1a growth modifiers, primary screen, strain RM11-1a, OD600, basal, 24 h (AID 1177); conditions: OD600, 24 h, higher = more signal, called active from +8 up or from −8 down;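 also: cultures grown under basal conditions with no added stressor; test concentration not given here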
[17] = E. coli acrAB mutant growth effects, primary screen, E. coli filamentation inducers, strain DRC39, OD650, 24 h (AID 1178); conditions: higher = more signal, called active from +8 up or from −8 down;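 also: growth measured as culture turbidity by optical density at 650 nm; test concentration not given here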
[18] = E. coli acrAB mutant growth effects, primary screen, E. coli filamentation inducers, strain DRC39, OD650, 48 h (AID 1179);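 also: screen aims at cell division blockers that make cells filament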; conditions: E. coli DRC39 delta-acrAB growth, higher = more signal, called active from +8 up or from −8 down
[19] = RPMI8226 myeloma cell viability, profiling panel, resazurin fluorescence, basal, 24 h, PK04 Diversity Set (AID 1180); conditions: higher = more signal;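 also: RPMI8826 multiple myeloma cell line at 5000 cells per well; test concentration not given here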
[20] = target: E3 ubiquitin-protein ligase XIAP (Homo sapiens) (UniProt P98170); assay: XIAP binders, primary screen, biophysical, small-molecule microarray, fluorescence 635 nm (AID 1181); conditions: small-molecule microarray binding, higher = more signal;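 also: score merges 667 nm emission and signal to noise over triplicate slides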
Sequence of E3 ubiquitin-protein ligase XIAP (Homo sapiens) (P98170 whole entry, looked up): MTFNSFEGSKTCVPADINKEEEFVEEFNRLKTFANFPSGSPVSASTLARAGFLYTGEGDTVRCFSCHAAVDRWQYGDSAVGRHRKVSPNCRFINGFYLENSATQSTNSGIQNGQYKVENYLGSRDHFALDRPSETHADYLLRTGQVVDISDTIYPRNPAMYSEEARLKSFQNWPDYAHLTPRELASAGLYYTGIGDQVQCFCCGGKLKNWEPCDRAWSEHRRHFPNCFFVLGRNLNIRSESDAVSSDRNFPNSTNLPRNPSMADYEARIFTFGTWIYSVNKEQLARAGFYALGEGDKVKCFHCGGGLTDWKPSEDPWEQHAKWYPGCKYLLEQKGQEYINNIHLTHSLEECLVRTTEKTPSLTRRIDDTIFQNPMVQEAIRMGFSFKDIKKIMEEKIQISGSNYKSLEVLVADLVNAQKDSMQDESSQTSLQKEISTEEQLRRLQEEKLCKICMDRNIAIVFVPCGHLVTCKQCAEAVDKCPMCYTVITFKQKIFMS

Sequence of Dihydroorotate dehydrogenase (quinone), mitochondrial (Plasmodium falciparum (isolate 3D7)) (Q08210 whole entry, looked up): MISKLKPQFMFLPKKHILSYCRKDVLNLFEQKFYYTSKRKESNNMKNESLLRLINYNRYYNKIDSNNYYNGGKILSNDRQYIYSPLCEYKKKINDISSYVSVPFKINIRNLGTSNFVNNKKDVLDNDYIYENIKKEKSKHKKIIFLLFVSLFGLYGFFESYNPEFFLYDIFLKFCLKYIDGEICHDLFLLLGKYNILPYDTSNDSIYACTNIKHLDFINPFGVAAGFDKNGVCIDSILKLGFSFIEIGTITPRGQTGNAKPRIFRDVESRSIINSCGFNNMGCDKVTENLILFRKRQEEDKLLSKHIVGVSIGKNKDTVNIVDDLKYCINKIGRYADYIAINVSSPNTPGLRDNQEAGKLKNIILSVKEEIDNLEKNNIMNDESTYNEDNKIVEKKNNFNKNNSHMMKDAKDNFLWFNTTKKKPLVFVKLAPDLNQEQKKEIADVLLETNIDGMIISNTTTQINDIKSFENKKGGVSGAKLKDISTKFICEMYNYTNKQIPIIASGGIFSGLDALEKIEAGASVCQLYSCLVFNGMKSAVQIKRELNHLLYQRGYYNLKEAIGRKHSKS

SMILES | z-score [1] | z-score [2] | z-score [3] | z-score [4] | z-score [5] | z-score [6] | z-score [7] | z-score [8] | z-score [9] | z-score [10] | z-score [11] | z-score [12] | z-score [13] | composite z-score [14] | z-score [15] | z-score [16] | z-score [17] | z-score [18] | z-score [19] | composite z-score [20]
C[C@@H]1C=CCC(=O)OC[C@H]2O[C@@H](C=C[C@@H]2O)[C@H](C)C=CCC(=O)OC1 | 0.164 | -0.0309 | 1.37 | 0.35 | 0.72 | 0.909 | 1.27 (inactive) | -0.0914 | 1.21 | -0.976 (inactive) | -0.444 | -1.03 (inactive) | 0.324 (inactive) | -0.793 (inactive) | 0.565 (inactive) | -2.26 (inactive) | 0.577 (inactive) | 0.205 (inactive) | -0.667 | -0.0826
CO[C@@H]1COC(=O)[C@H](CCSC)NC(=O)CC=C[C@@H](C)COC(=O)[C@H](C)NC(=O)CC=C[C@H]1C | 0.205 | 0.0719 | 0.677 | 0.174 | -0.0512 | 0.381 | -0.225 (inactive) | -0.226 | 2.32 | 0.767 (inactive) | 0.356 | -1.15 (inactive) | 0.457 (inactive) | 0.262 (inactive) | -0.838 (inactive) | -0.224 (inactive) | 0.916 (inactive) | 0.577 (inactive) | 0.693 | -0.324
CCCNC(=O)OC[C@H]1O[C@H](CCON=C(C)CCC(=O)OC[C@H]2O[C@H](c3ccccc3)C=C[C@@H]2Oc2ccc(OC)cc2)C=C[C@@H]1Oc1ccc(OC)cc1 | 0.415 | 0.354 | -0.208 | -1.31 | -0.303 | 1.26 | 0.000229 (inactive) | 0.625 | 0.33 | 0.748 (inactive) | 0.704 | 0.195 (inactive) | 0.205 (inactive) | -1.13 (inactive) | 0.0525 (inactive) | 0.17 (inactive) | 0.629 (inactive) | 0.363 (inactive) | 1.31 | -0.171
O=c1n(-c2ccccc2)c(=O)n2n1CC[C@@H]1C(=NOCc3ccccc3)[C@H]3O[C@H]3[C@@H](O)[C@@H]12 | 0.172 | -0.915 | 0.251 | -0.232 | 0.169 | -0.406 | -0.78 (inactive) | -0.0915 | -0.531 | -1.08 (inactive) | -1.28 | -0.274 (inactive) | -0.503 (inactive) | -3.02 (inactive) | -0.0485 (inactive) | -0.249 (inactive) | -0.792 (inactive) | -0.604 (inactive) | -1.12 | -0.0026
CO[C@@H]1COC(=O)CC=C[C@@H](C)[C@H](OC)COC(=O)[C@@H](C)COC(=O)CC=C[C@H]1C | 0.865 | -0.159 | 1.48 | 0.397 | -0.802 | 1.11 | -0.661 (inactive) | 0.338 | 0.253 | 0.134 (inactive) | 0.225 | -0.621 (inactive) | 0.586 (inactive) | 0.577 (inactive) | -0.225 (inactive) | 0.401 (inactive) | 0.666 (inactive) | 0.733 (inactive) | 0.151 | -0.0264
C[C@H]1Cc2c(COc3ccccc3)nc3c(c2CO1)CN(CCOc1ccccc1)CC3 | 1.05 | 0.175 | 0.93 | -0.125 | -0.517 | 2.33 | 0.678 (inactive) | -0.041 | 0.184 | -0.0515 (inactive) | -0.503 | -3.09 (inactive) | 0.598 (inactive) | -0.555 (inactive) | 1.69 (inactive) | -0.466 (inactive) | 1.52 (inactive) | 0.996 (inactive) | 0.961 | -0.0767
C#CCCCON=C1C[C@@H](O)[C@@H](O)[C@@H]2[C@@H]3C(=O)N(CCC(=O)OCC)C(=O)[C@@H]3CC[C@H]12 | 0.278 | 0.73 | 0.249 | -0.0993 | 0.111 | 0.0972 | -0.367 (inactive) | 0.0174 | -1.36 | -1.11 (inactive) | -1.1 | -4.65 (inactive) | -0.307 (inactive) | -0.937 (inactive) | -0.191 (inactive) | -1.71 (inactive) | 0.0851 (inactive) | 0.1 (inactive) | -0.192 | -0.232
C=CC1=C[C@H](O)[C@@H]2O[C@@H]2C12OCCCO2 | -0.375 | -0.564 | -0.0684 | -0.705 | 0.265 | -0.977 | -0.729 (inactive) | -0.371 | -0.361 | 0.0527 (inactive) | 0.257 | 0.301 (inactive) | -0.458 (inactive) | 0.695 (inactive) | 0.262 (inactive) | -0.838 (inactive) | 0.451 (inactive) | 0.489 (inactive) | -0.38 | -0.03

From PubChem BioAssay
